Laboratory results taken from PubChem BioAssay AID2685 (National Center for Advancing Translational Sciences (NCATS), 2010).
Screen size: about 320,000 compounds; about 2,100 (0.66%) were called active. Not shown: some 53% with an inconclusive outcome. Calls come from the whole dose curve; as a rule, active = well fitted inhibition curve with a large enough effect in the signal ratio, with a control signal flat (not every such curve was filed as active); inconclusive = small, poorly fitted or top-dose-only effect, or effect the other way, or a change in a side signal; inactive = flat fitted curve, though single readings scatter; the % refers to the signal ratio. Many of the other results were omitted from the sample, so actives are more common in it than they were.

test: qHTS Assay for Lipid Storage Modulators in Drosophila S3 Cells; conditions: BODIPY lipid droplet fluorescence, 18-24 h, cells fed with added oleic acid; cell number change: measured here: cell count max response; series mostly up to 46.1 µM; lipid storage change, negative = inhibition: at the top concentration;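 for cell number change: cells counted by Cell Tracker Red CMTPX staining in the red channel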; for lipid storage change, negative = inhibition: % is set by controls: 0 for no effect and ±100 for the full control effect
How it was run: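 Drosophila S3 cells loaded with oleic acid (400 uM, as added) and compounds at several concentrations; lipid droplets imaged by 488-nm laser-scanning cytometry, 500–530 nm intensity and object ratio to cell channel. Percent activity normalized to 20 uM Triacsin C.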
Potency is the fitted concentration of half-maximal effect.

Row | SMILES | outcome | cell number change | lipid storage change, negative = inhibition | Potency
1 | CN(C)S(=O)(=O)c1cccc(NC(=S)N2CCc3ccccc32)c1 | inactive | – | – | –
2 | O=C(Nc1cc(Cl)cc(Cl)c1)C1CCCC1 | – | -3.7% | – | 20.6 µM (active)
3 | COc1ccccc1Nc1nnc(SCC(=O)c2cc(C)n(CC3CCCO3)c2C)s1 (stereo not given) | – | 4.55% | 26% (inactive) | –
4 | C/C(=N\NC(=O)CC#N)c1ccc(Oc2ccccc2)cc1 | – | 6.12% | 6.93% (inactive) | –
5 | Cc1cccc(NC(=O)c2ccc([N+](=O)[O-])o2)c1 | – | 3.29% | – | 13 µM (active)
6 | N#C/C(=C/c1ccc(OCc2ccc(C(=O)O)cc2)cc1)C(=O)Nc1ccccc1 | – | 14.9% | 0.353% (inactive) | –
7 | COc1ccc(Nc2ccc([N+](=O)[O-])cn2)cc1 | – | 13.2% | 19.4% (inactive) | –
8 | Cc1c(C(=O)OC(C)C)nnn1-c1nonc1N | – | 7.24% | -3.46% (inactive) | –
9 | COc1ccc2nc(SCC(=O)NC3CCCCC3C)[nH]c2c1 (stereo not given) | – | 1.48% | – | 29.1 µM (active)
10 | CC(=O)Nc1ccc(S(=O)(=O)n2cnc3ccccc32)cc1 | inactive | 13.3% | – | –
11 | O=[N+]([O-])c1cccc(-c2ccc(C(=S)N3CCOCC3)o2)c1 | – | 15.8% | -17.7% (inactive) | –
12 | CC(=O)Nc1ccc(NC(=O)CC(NC(=O)c2ccccc2)c2ccccc2)cc1 (stereo not given) | – | 19% | 2.63% (inactive) | –
13 | Cc1nn(C(C)CC(=O)O)c(C)c1C (stereo not given) | – | – | – | 23.1 µM (active)
14 | COc1ccc(Cl)cc1NC(=O)CCNC(=O)OCc1ccccc1 | – | -13.6% | – | 7.31 µM (active)
15 | O=C(c1cc(-c2ccc(Cl)cc2)on1)N1CCN(c2ccc(F)cc2)CC1 | – | 8.11% | – | 20.6 µM (active)
16 | Nc1ccc(C(=O)OCCCc2nc3cc4ccccc4cc3[nH]2)cc1 | – | -15.5% | – | 25.9 µM (active)
17 | COc1ccc(/C=C2/SC(=S)N(CCC(=O)O)C2=O)cc1 | – | -16.6% | -19.3% (inactive) | –
18 | CCCCCn1c(=O)[nH]c2cc(C(=O)N3CCN(C(=O)OCC)CC3)ccc2c1=O | – | – | – | 3.66 µM (active)
19 | O=C1CC(c2ccc3c(c2)OCCO3)Oc2ccccc21 (stereo not given) | – | 8.06% | 9.86% (inactive) | –
20 | O=C(CN1C(=O)CCS(=O)(=O)c2ccccc21)Nc1ccc2c(c1)OCCO2 | – | -1.7% | 4.62% (inactive) | –
21 | O=S(=O)(N/N=C/c1cccnc1)c1ccc(Cl)c(Cl)c1 | inactive | 4.73% | – | –
22 | CCN(CC)C(=O)c1ccc(-c2cccs2)s1 | inactive | 3.13% | – | –
23 | Clc1cc(CSc2ccccc2)nc(-c2ccccc2)n1 | inactive | – | – | –

Row | SMILES | outcome | cell number change | lipid storage change, negative = inhibition | Potency
24 | O=c1cc(N2CCCCCC2)[nH]c(=O)n1-c1ccc(Cl)cc1 | – | -2.94% | -7.58% (inactive) | –
25 | O=c1oc(-c2cccs2)nc2ccccc12 | – | 0.728% | -17.8% (inactive) | –
26 | O=C(CC1SC(=Nc2ccc(OC(F)F)cc2)N(CCC2=CCCCC2)C1=O)Nc1ccccc1F (stereo not given) | – | -16.7% | 9.36% (inactive) | –
27 | N#Cc1c(OCC(=O)c2ccccc2)nc2c(c1-c1ccco1)CCc1ccccc1-2 | – | -13% | – | 8.2 µM (active)
28 | O=C(CCNS(=O)(=O)c1ccc(Cl)cc1)N1CCN(Cc2ccccc2)CC1 | – | -14.8% | -8.38% (inactive) | –
29 | CCOC(=O)c1c(NC(=O)Cn2cnc([N+](=O)[O-])n2)sc2c1CCC(C)C2 (stereo not given) | – | 2.74% | 6.52% (inactive) | –
30 | CN(C)CCCN(Cc1cc2cc3c(cc2[nH]c1=O)OCCO3)C(=O)NC1CCCCC1 | – | 0.0235% | -6.26% (inactive) | –
31 | Cc1ccc(S(=O)(=O)N2CCC(C(=O)N[C@@H](C)C(=O)NCCc3ccccc3)CC2)cc1 | – | 4.36% | 11.5% (inactive) | –
32 | CC(C)[C@H](NC(=O)C1(c2ccccc2)CCN(C(=O)OC(C)(C)C)CC1)C(=O)O | – | 0.279% | -1.69% (inactive) | –
33 | Cc1ccc(NC(=O)c2cn(CCC#N)nc2-c2cccs2)c([N+](=O)[O-])c1 | – | -4.62% | -1.84% (inactive) | –
34 | CC1Sc2ccc(S(=O)(=O)NCCc3ccc(Cl)cc3)cc2NC1=O (stereo not given) | inactive | – | – | –
35 | Cc1c(CC(=O)O)c(=O)oc2cc3c(cc12)CCC(C)(C)O3 | – | 4.46% | 0.884% (inactive) | –
36 | CC(C)(CO)N=C1NS(=O)(=O)c2cc([N+](=O)[O-])ccc21 | – | 2.18% | 0.321% (inactive) | –
37 | CCc1cc(=O)oc2c3c(cc(OCC(=O)NCc4cccnc4)c12)OC(C)(C)CC3 | – | 1.59% | – | 7.31 µM (active)
38 | CC(NC(=O)c1ccccc1F)c1nnc(SCC(=O)NC2=NCCS2)n1C (stereo not given) | inactive | -19.7% | – | –
39 | COc1ccc(/C=C/c2c(-c3ccc(OC)cc3)oc3cccnc23)cc1 | inactive | -16.2% | – | –
40 | O=[N+]([O-])c1ccc(NC(=S)N2CCOCC2)cc1 | – | -10.6% | -4.46% (inactive) | –
41 | O=C(CCSc1nc(-c2ccc3c(c2)OCO3)cc(C(F)(F)F)n1)NCc1ccccc1 | – | -16.9% | -11.3% (inactive) | –
42 | O=C(Nc1cccc(OC(=O)c2ccc(Br)o2)c1)c1ccccc1 | – | 11.8% | 4.19% (inactive) | –
43 | Cc1ccc(O)c(NC(=O)C2=CC(c3cccs3)=NS(=O)(=O)N2C)c1 | – | -6.05% | -11.7% (inactive) | –
44 | O=C(/C(=C/c1cccc(Cl)c1)c1nc2ccccc2[nH]1)c1ccccc1 | – | -22.6% | – | 9.2 µM (active)
45 | COc1cc(C(=O)NCC(=O)OCC(=O)Nc2ncc(Cl)cc2Cl)cc(OC)c1OC | inactive | – | – | –
46 | CCOc1ccc(-n2ccnc(SCC(=O)NC3CCCC3)c2=O)cc1 | inactive | – | – | –
